Screening results from PubChem BioAssay.
Mcl-1 Bim block: inhibitors of Bim-Mcl-1 interaction, human | Q07820 | inhibition, % at 10 µM | 0.1% of 190,000 active | Bead-based flow cytometry, Bim peptide-Mcl-1 binding; in the data active = inhibition above about 40%;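 note: 0% = no compound tracer wells and 100% = peptide blocker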
Target sequence (Q07820 whole entry, looked up): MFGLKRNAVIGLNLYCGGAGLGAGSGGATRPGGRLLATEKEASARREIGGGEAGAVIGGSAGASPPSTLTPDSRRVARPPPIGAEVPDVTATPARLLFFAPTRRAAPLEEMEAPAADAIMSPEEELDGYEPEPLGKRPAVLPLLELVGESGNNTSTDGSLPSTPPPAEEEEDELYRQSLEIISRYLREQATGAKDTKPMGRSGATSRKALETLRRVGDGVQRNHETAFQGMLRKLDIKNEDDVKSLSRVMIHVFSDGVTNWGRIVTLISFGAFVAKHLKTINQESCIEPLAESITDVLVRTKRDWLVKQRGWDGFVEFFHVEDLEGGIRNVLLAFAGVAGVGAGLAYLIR
Mcl1 Noxa PPI: Mcl-1/Noxa interaction inhibition; Q07820; TR-FRET Mcl-1/Noxa peptide binding, 2 h; inhibition, % at 21.7 µM; 1.5% of 220,000 active;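 active = compounds that cut the protein-peptide binding signal by more than 50% relative to plate controls in a single-dose test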;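 note: His-tagged Mcl-1 with rhodamine Noxa BH3 peptide and terbium anti-His antibody; 0% = Mcl-1 plus Noxa peptide wells and 100% = peptide-only wells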
Mcl1-Bid inh: disrupts binding of human Mcl-1 to Bid peptide. AID 1021. TR-FRET Mcl-1/Bid-Dy647 peptide binding, 1536-well. Q07820. 0.97% of 220,000 active. inhibition, % at 21.7 µM;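 active = compounds that cut the binding signal by more than half at the single screening dose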;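 note: His-tagged Mcl-1 with europium anti-His antibody binding Bid BH3 peptide; 0% = Mcl-1 plus peptide wells and 100% = peptide-only wells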
MCL1 BIM primary: inhibitors of human MCL1 binding to BIM-BH3 peptide | Q07820 | GST-MCL1 / FITC-Bim-BH3 fluorescence polarization | inhibition, % at 10.9 µM | 0.68% of 320,000 active | AID 2057;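 active = inhibition above the mean inhibition of all tested compounds plus 3 SD, set per campaign, cut at about 40% in these data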;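 note: 0% = DMSO wells and 100% = unlabeled Bim-BH3 peptide control; higher means more loss of mP so more displacement of Bim peptide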
TNF necrop inh: inhibitors of TNF-alpha induced necroptosis in Jurkat FADD-/- cells. Jurkat FADD-/- TNF necroptosis rescue, ATP luminescence, 24 h; 0 = TNF only, 100 = no-TNF cells. AID 463075. 0.068% of 220,000 active. activation (protection from cell death), % at 10 µM;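 active = activation, meaning protection from cell death, of at least 50% relative to plate controls; inactive = activation below 50%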;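 note: necroptosis triggered by 40 ng/mL TNF-alpha added together with compound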
zVAD death inh: L929 zVAD cell death inhibition | L929 zVAD necroptosis rescue, ATP luminescence, 24 h; with zVAD 60 µM | 0.38% of 220,000 active | viability rescue, % at 10 µM;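 active = activation, scaled between plate controls, above about 75%, limit read from the data; inactive = activation under that limit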;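 note: 0% = zVAD with DMSO and 100% = DMSO alone without zVAD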
Numbers without * were called inactive. Shown are actives, neighbours in structure and some others; about 2.4% of the full set was active somewhere.

What do the screens show for `COc1cc(CNc2ccc(N3CCCC3)cc2)cc(Cl)c1OC`?
Mcl-1 Bim block: 11; Mcl1 Noxa PPI: 72*; Mcl1-Bid inh: -30; MCL1 BIM primary: 17; TNF necrop inh: -6; zVAD death inh: -1

Results for CCOC(=O)c1ccc(NC(=O)c2ccccc2)cc1 ?
Mcl-1 Bim block: 0; Mcl1 Noxa PPI: 13; Mcl1-Bid inh: 12; MCL1 BIM primary: 3; TNF necrop inh: 1; zVAD death inh: 0

What do the screens show for `CC(C)Cc1c2c([nH]c(=S)c1C#N)CCCC2`?
Mcl-1 Bim block: -10; Mcl1 Noxa PPI: 51*; Mcl1-Bid inh: -23; MCL1 BIM primary: 2; TNF necrop inh: 0; zVAD death inh: 0

What do the screens show for `CC(=O)Nc1ccc(C(=O)Nc2cccc(-c3cnc4ccccc4n3)c2)cc1`?
Mcl-1 Bim block: -321; Mcl1 Noxa PPI: 76*; Mcl1-Bid inh: 11; TNF necrop inh: 0; zVAD death inh: -1

Results for COc1cc2c(cc1OC)C(Nn1cnnc1)=NC1(CCCC1)C2 ?
Mcl1 Noxa PPI: 8; Mcl1-Bid inh: 91*; MCL1 BIM primary: -4; TNF necrop inh: 2; zVAD death inh: 0

Results for Cn1c(=O)[nH]c(=O)c2c1nc(Br)n2Cc1cccc(Br)c1 ?
MCL1 BIM primary: -6

What do the screens show for `CCNC(=O)N1c2ccc(OCC)cc2C(C)=CC1(C)C`?
Mcl-1 Bim block: 29; Mcl1 Noxa PPI: 2; Mcl1-Bid inh: -26; MCL1 BIM primary: 45*; TNF necrop inh: -2; zVAD death inh: -1

How did CCN1CCCc2cc(CN(CCN3CCOCC3)C(=S)Nc3cc(F)cc(F)c3)ccc21 do in these assays?
Mcl-1 Bim block: -1; Mcl1 Noxa PPI: 60*; Mcl1-Bid inh: -100; MCL1 BIM primary: 6; TNF necrop inh: 0; zVAD death inh: 0

How did Cc1ccc(S(=O)(=O)Nc2ccc(S(=O)(=O)NCC3CCCO3)cc2)cc1 (stereo not drawn) do in these assays?
MCL1 BIM primary: 2

What do the screens show for `COc1ccccc1C(=O)Nc1ccc(S(=O)(=O)Nc2cc(C)nc(C)n2)cc1`?
Mcl-1 Bim block: -3; Mcl1 Noxa PPI: 10; Mcl1-Bid inh: -6; MCL1 BIM primary: 1; TNF necrop inh: 0; zVAD death inh: 0

What do the screens show for `COc1ccc(Cl)cc1NC(=O)c1noc(C)c1[N+](=O)[O-]`?
MCL1 BIM primary: -1

Results for COc1cccc(Nc2ccc(Nc3cccc(OC)c3)nn2)c1 ?
Mcl-1 Bim block: -3; Mcl1 Noxa PPI: 20; Mcl1-Bid inh: 2; MCL1 BIM primary: -1; TNF necrop inh: 3; zVAD death inh: 72

Results for O=C(c1ccco1)N1CCN(C(=O)c2cc(-c3ccccn3)nc3ccc(Cl)cc23)CC1 ?
Mcl-1 Bim block: 0; Mcl1 Noxa PPI: 64*; Mcl1-Bid inh: -6; MCL1 BIM primary: 37; TNF necrop inh: -4; zVAD death inh: 0

How did COc1ccc(N2Cc3cccc(C(=O)O)c3C2=O)cc1 do in these assays?
Mcl-1 Bim block: 0; Mcl1 Noxa PPI: 79*; Mcl1-Bid inh: -21; MCL1 BIM primary: 37; TNF necrop inh: 1; zVAD death inh: 0

How did CCCC(=O)C1=C(O)C(C(=O)OC)C(C)(C)CC1=Nc1ccc(N)cc1 (stereo not drawn) do in these assays?
Mcl-1 Bim block: 0; Mcl1 Noxa PPI: 27; Mcl1-Bid inh: -29; MCL1 BIM primary: 0; TNF necrop inh: -3; zVAD death inh: 0

What do the screens show for `CN1C(=O)N(C)C2(c3ccccc3)NC(=O)NC12c1ccccc1` (stereo not drawn)?
Mcl-1 Bim block: 0; Mcl1 Noxa PPI: 15; Mcl1-Bid inh: -27; MCL1 BIM primary: 6; TNF necrop inh: -3; zVAD death inh: 0

Results for COc1ccccc1C(=O)Nc1ncc2c(n1)CC(c1ccco1)CC2=O (stereo not drawn) ?
Mcl-1 Bim block: -1; Mcl1 Noxa PPI: 54*; Mcl1-Bid inh: -8; MCL1 BIM primary: 6; TNF necrop inh: -5; zVAD death inh: 1

How did COCCn1c(=NC(=O)c2ccc(S(=O)(=O)N3CCOCC3)cc2)sc2cc(S(N)(=O)=O)ccc21 do in these assays?
MCL1 BIM primary: 5

What do the screens show for `CCOC(=O)C1CCN(CCCSc2ccccc2)CC1`?
MCL1 BIM primary: 2
